Screening data from PubChem.
MCF10A rerep: A quantitative high throughput screen for small molecules that induce DNA re-replication in MCF 10a normal breast cells; MCF 10A DNA re-replication, Hoechst nuclear intensity, 48 h; Potency, µM (titrated, usually from 46.1 µM), for the others: top-dose activity, positive = re-replication, hits mostly activators; 2.9% of 350,000 active; further: % of control where 0% means no effect; nearly all actives have a fitted effect of over 50% in size
SW480 rerep: A quantitative high throughput screen for small molecules that induce DNA re-replication in SW480 colon adenocarcinoma cells. 1.8% of 340,000 active. SW480 DNA re-replication, Hoechst DNA content imaging, 48 h. Potency, µM (highest dose often 46.1 µM), without a hit: at the top dose re-replication activation, actives largely listed as activators; further: % of control where 0% means no effect; nearly all actives have a fitted effect of over 55% in size
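Hoechst fluorescence of nuclei (405 nm excitation, 500-530 nm emission) measured by plate-scanning imager after 48 hr compound exposure at 37 C; re-replication scored as increased number of nuclei with elevated intensity.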
RORg inh: qHTS for inhibitors of ROR gamma transcriptional activity; Potency, µM (titrated, usually from 53.6 µM), for the others: at the top dose activity change, negative = inhibition, most hits filed as inhibitors; 5.4% of 310,000 active; AID 2551, 2010; Drosophila S2 Gal4-RORgamma UAS-luciferase reporter, 20 h; further: on the % scale 0 is the no-effect control and ±100 the full control effect; nearly all actives have a fitted effect of over 60% in size
Target sequence (P51450 whole entry, looked up, the tested form may be a part): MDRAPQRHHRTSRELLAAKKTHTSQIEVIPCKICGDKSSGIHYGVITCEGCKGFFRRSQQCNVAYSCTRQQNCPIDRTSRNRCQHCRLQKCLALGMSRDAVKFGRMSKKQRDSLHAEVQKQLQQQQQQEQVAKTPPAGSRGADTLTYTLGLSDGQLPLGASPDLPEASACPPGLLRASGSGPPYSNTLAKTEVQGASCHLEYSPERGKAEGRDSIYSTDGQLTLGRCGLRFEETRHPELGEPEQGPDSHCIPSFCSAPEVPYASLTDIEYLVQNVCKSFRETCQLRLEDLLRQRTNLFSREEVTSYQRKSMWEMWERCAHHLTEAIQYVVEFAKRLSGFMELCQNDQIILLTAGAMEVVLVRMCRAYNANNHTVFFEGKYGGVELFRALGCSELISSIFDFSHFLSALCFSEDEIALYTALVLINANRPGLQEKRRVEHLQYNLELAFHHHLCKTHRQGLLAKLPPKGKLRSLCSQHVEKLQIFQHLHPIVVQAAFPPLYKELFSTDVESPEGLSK
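Using a luciferase readout, inhibitors were identified by reduced reporter activity in Drosophila cells coexpressing a copper-inducible Gal4–ROR gamma fusion and UAS-driven Photinus luciferase, incubated 20 hr after 700 uM copper sulfate.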
KB-V1 MDR tox: qHTS assay for MDR1-selective chemotherapeutics: Primary screen using the drug-selected MDR subline cells KB-V1; KB-V1 MDR cells viability, CellTiter-Glo, 72 h; Potency, µM (highest dose often 46.1 µM), most hits filed as cytotoxic; 3.4% of 400,000 active; further: on the % scale 0 is the no-effect control and ±100 the full control effect; nearly all actives have a fitted effect of over 60% in size
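Cytotoxicity toward P-gp-expressing KB-V1 cells was determined as loss of CellTiter-Glo luminescence after 72 h at 37 degrees C. Compounds were tested in quantitative HTS format across a concentration range, with curves fitted to normalized data.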
VP16 counter: VP16 counterscreen qHTS for inhibitors of ROR gamma transcriptional activity; Drosophila S2 Gal4-VP16 UAS-luciferase, luminescence, 20 h; Potency, µM (series often up to 53.6 µM), inactives show at the highest dose activity, negative = inhibition, usual class: inhibitors; 3.5% of 310,000 active; AID 2546, 2010;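 further: Gal4-VP16 expression switched on by copper sulfate through the metallothionein promoter; on the % scale 0 is the no-effect control and ±100 the full control effect; nearly all actives have a fitted effect of over 50% in size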
KB-3-1 cytotox: qHTS assay for MDR1-selective chemotherapeutics: Primary screen using the parental adenocarcinoma cell KB-3-1; 1.4% of 400,000 active; KB-3-1 viability, CellTiter-Glo ATP luminescence, 72 h; Potency, µM (series often up to 46.1 µM), most hits filed as cytotoxic; further: on the % scale 0 is the no-effect control and ±100 the full control effect; nearly all actives have a fitted effect of over 60% in size
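Using CellTiter-Glo luminescence, growth of non-resistant KB-3-1 adenocarcinoma cells is assessed 72 h after pin-tool compound addition at 37 °C. Normalized responses across the concentration series yield fitted curves.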
* hit, by the source's call; i = inactive; ? = inconclusive; . = no result given; [ ] = another dose, or the depositor's remark. Shown are actives, neighbours in structure and some others; about 10% of the full set was active somewhere. The call rests on the fitted dose curve; in most records, active means well fitted curve in the direction sought with a large enough effect; inconclusive means small, poorly fitted or top-dose-only effect, or another doubt; inactive means no such curve, though single readings can be large; an effect the other way counts as inactive or inconclusive. Potency means the concentration at half of the fitted maximal effect.

SMILES	MCF10A rerep	SW480 rerep	RORg inh	KB-V1 MDR tox	VP16 counter	KB-3-1 cytotox
COc1cccc(/C=N/Nc2nccnc2Cl)c1O	5.8µM*	0.259µM*	3.16µM*	i	7.08µM*	?
CC(Oc1ccc(Cl)cc1)C(=O)N/N=C/c1ccsc1 (stereo not drawn)	9.7%	-1.4%	11.2µM*	i	?	i
c1ccc(Cc2nnc(Sc3ccccc3)c3ccccc23)cc1	?	14.6µM*	-34.3%	i	?	i
CCC(C)c1ccc(NC(=S)NN2CCOCC2)cc1 (stereo not drawn)	0.9%	-43.9%	2.24µM*	i	4.47µM*	i
CC(C)OC(=O)c1c(NC(=O)c2cccs2)sc2c1CCCC2	16.4µM*	10.2%	-43.9%	i	-5.3%	i
COc1ccc(/C=C2\Oc3cc(OCC(N)=O)ccc3C2=O)cc1OC	0.9%	-12.8%	-43.9%	i	?	i
COc1ccccc1C(=O)OCC(=O)Nc1ccc(N2CCCCC2)cc1	.	.	.	i	.	?
Cn1nc(-c2ccccc2F)c2cc(C(=O)N3CCN(c4ccccc4F)CC3)sc21	.	.	.	5.17µM*	.	?
CCCCNC(=O)c1nc(C2CCNCC2)oc1-c1ccccc1	.	.	.	i	.	i
Cc1ccccc1NC(=O)CSc1nccn1C	.	.	.	i	.	?
O=C(CCCc1ccccc1)Nc1nncs1	-4.4%	-13.5%	12.2%	9.2µM*	-6.2%	i
Cc1cc(C)c(NC(=O)CSc2nc(=O)n(Cc3cccnc3)c3c2CCC3)c(C)c1	.	.	.	i	.	i
CC(=O)Nc1ccc(NC2=C/C(=N/S(=O)(=O)c3cccs3)c3ccccc3C2=O)cc1	8.2µM*	4.11µM*	7.08µM*	i	5.01µM*	20.6µM*
COC(=O)[C@@]12C[C@@H](CC(=O)N3CCOCC3)C(=O)N(Cc3ccc4c(c3)OCO4)C1=CCC(C)(C)C2	.	.	.	?	.	i
O=S(=O)(c1ccc(Oc2ccc(Br)cc2F)nc1)N1CCCCC1	20.1%	?	-1.9%	23.1µM*	-9.7%	?
O=C1/C(=C/c2ccc(Cl)cc2)SC(=S)N1CCC(=O)N1CCCCC1CCO (stereo not drawn)	?	?	-3.2%	i	-10.6%	i
Cc1cccn2c(=O)c(C(=O)NCCc3ccc(S(N)(=O)=O)cc3)c(O)nc12	.	.	.	i	.	i
Cc1nnc(SCC(=O)Nc2ncc(Cl)cc2Cl)n1Cc1ccccc1	-7.5%	-4.1%	3.98µM*	i	?	i
CCOc1cc(C=O)ccc1OCCCN1C(=O)NC(C)(C)C1=O	7.0%	-4.7%	19.9%	i	14.5%	i
CN1CC=C2C(C#N)=C(N)C(C#N)(C#N)C(c3ccsc3)C2C1 (stereo not drawn)	-7.0%	-13.6%	-32.1%	i	0.7%	i
Cc1ccc(S(=O)(=O)N2[C@H](c3ccc(Cl)cc3)CC(=O)[C@@H]3CN(S(=O)(=O)c4ccccc4C)[C@H](c4ccc(Cl)cc4)C[C@@H]32)cc1	.	.	.	i	.	i
Cc1c(Cl)cccc1-n1ncc(C(=O)NC2CCCC2)c1C1CCN(C(=O)OC(C)(C)C)CC1	.	.	.	i	.	i
COc1ccc(OC)c(S(=O)(=O)NC2CC(=O)N(c3cccc(F)c3)C2)c1 (stereo not drawn)	-13.1%	6.51µM*	.	i	.	i
Sc1oc(-c2ccccc2)cc1C=Nc1ccccc1	?	13µM*	12.6µM*	i	17.8µM*	i
